Only some compounds are listed: those with a hit (about 4.1% of all), similar ones and a draw of the others.
hcDAF12 agonist = activators of H. contortus DAF-12 nuclear receptor. HEK293 hcDAF-12 lit1-tk-luc reporter, luminescence; 0% DMSO, 100% Δ7-dafachronic acid. activation, % at 6.8 µM. 370,000 compounds, 1.4% hits;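 active = activation above the mean of all tested compounds plus 3 SD, cut at about 5.5% in these data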;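 note: 100% = response to 3 µM Δ7-dafachronic acid high control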
DAX1 inh-1 = blocks DAX1 repression of SF-1 activated StAR promoter. HEK293T StAR-luciferase reporter, SF-1/DAX-1 repression relief. inhibition, % at 6.8 µM. 370,000 compounds, 1.1% hits. AID 652010;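 active = inhibition above the mean over all tested compounds plus 3 SD, cut at about 3.6% in these data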;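 note: 0% = DAX-1 cells with DMSO and 100% = cells lacking DAX-1 with DMSO; higher inhibition means more luminescence from relief of DAX-1 repression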
hgDAF-12 ag = activates the H. glycines DAF-12 receptor ligand-binding domain; HEK293 GAL4-hgDAF12 UAS-luciferase reporter, agonist luminescence; normalized to butyrate control; activation, % at 6.8 µM; 370,000 compounds, 1.8% hits; AID 687014;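 active = activation above a cutoff set at the mean of all screened compounds plus 3 SD, cut at about 10% in these data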;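 note: 0% = DMSO wells and 100% = sodium butyrate wells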
ssDAF-12 act = activators of S. stercoralis DAF-12 nuclear receptor; AID 652126; HEK293 ssDAF-12/GRIP1 lit1-tk-luc reporter, luminescence; % of 3 µM dafachronic acid response; 370,000 compounds, 1% hits; activation, % at 6.8 µM;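 active = activation above the mean over all tested compounds plus 3 SD, cut at about 0.9% in these data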;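 note: 0% = DMSO-only wells and 100% = 3 µM delta7-dafachronic acid wells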
DAX1 inh-2 = inhibits human nuclear receptor DAX1; HEK293 Gal4-DAX1 luciferase reporter, luminescence; 340,000 compounds, 0.99% hits; AID 504766; P51843; inhibition, % at 6.75 µM;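 active = inhibition above the mean over all tested compounds plus 3 SD, cut at about 4.2% in these data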;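 note: 0% = DAX1-transfected cells with DMSO and 100% = empty-vector control cells with DMSO; inhibition shows as a rise in luminescence from relieved DAX1 repression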
Target sequence (P51843 207-470 limits assumed): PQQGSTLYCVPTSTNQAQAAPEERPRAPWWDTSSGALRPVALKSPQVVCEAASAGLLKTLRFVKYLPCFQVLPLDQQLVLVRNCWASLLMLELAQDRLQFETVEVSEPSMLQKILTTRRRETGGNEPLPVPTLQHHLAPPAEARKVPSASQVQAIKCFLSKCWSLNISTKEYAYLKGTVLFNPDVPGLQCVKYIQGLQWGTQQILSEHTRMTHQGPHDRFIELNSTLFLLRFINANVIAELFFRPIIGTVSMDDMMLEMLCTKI
hgDAF12 conf = confirmation of H. glycines DAF-12 agonists; 3,300 compounds, 80% hits; HEK293 GAL4-hgDAF12 luciferase reporter, agonist mode; percent of butyrate response; AID 743050; shares compounds with hgDAF-12 ag; activation, % at 6.8 µM;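 active = mean activation over triplicate wells above the hit cutoff derived from the earlier primary screen, cut at about 11% in these data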;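 note: 0% = DMSO low control and 100% = 2 mM sodium butyrate high control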
LXRb DAF12 ctr = counter-screen for DAF-12 agonists: agonists of human LXR-beta. shares compounds with hgDAF-12 ag. HEK293 Gal4-LXR luciferase reporter, 24 h. activation, % at 6.8 µM. 3,300 tested, under 10 active. AID 743051;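 active = mean activation of the triplicate above a set limit carried over from the primary screen, none filed active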
Numbers without * were called inactive; . = no result given.

SMILES | hcDAF12 agonist | DAX1 inh-1 | hgDAF-12 ag | ssDAF-12 act | DAX1 inh-2 | hgDAF12 conf | LXRb DAF12 ctr
O=C(Nc1nc2ccccc2[nH]1)c1cccc([N+](=O)[O-])c1 | 2 | 1 | 16* | 0 | 1 | 14* | 1
Cc1cccc(-c2nnc(-c3ccccc3)o2)c1 | 4 | 1 | 13* | 1 | 2 | 16* | 1
O=C(Cc1cc(=O)oc2cc(O)ccc12)NC(Cc1ccc(Cl)cc1)C(=O)O (configuration not stated) | -1 | 0 | -1 | -1 | 1 | . | .
O=C(NCc1ccco1)c1cc(-c2ccccc2)on1 | 2 | 3 | 23* | 0 | 3 | 22* | 0
C/C(=N/NC(=O)c1ccoc1C)c1ccc(NC(=O)c2ccncc2)cc1 | 6.4* | 3.8* | 17* | 1.3* | 2 | 9 | 0
CCOC(=O)c1sc(Nc2ccccc2Cl)nc1C | 0 | 2 | 8 | -1 | 0 | . | .
Cn1cccc1C(=O)N/N=C/c1c(Cl)cccc1Cl | 5.9* | 2 | 13* | 1 | 3 | 12* | 0
CCCCNC(=O)c1ccc(CS(=O)(=O)c2cccc(C(F)(F)F)c2)o1 | 0 | -1 | -1 | -2 | 2 | . | .
CCOc1ccc(-c2noc(-c3cccnc3)n2)cc1OC | -1 | 1 | 7 | -1 | -1 | . | .
O=C1COc2ccc(C(=O)COC(=O)Cc3ccc(F)cc3)cc2N1 | -1 | -1 | 1 | -1 | -1 | . | .
NCCCCCC(=O)N/N=C/c1coc2ccccc2c1=O | 2 | 0 | 2 | -2 | 0 | . | .
CCN(CC)c1ccc(/C=N/NC(=O)c2ccco2)cc1 | 5 | 1 | 17* | 0 | -2 | 21* | 1
O=C(CSC(=S)N1CCCCC1)c1ccccc1 | 3 | 2 | 9 | -1 | -1 | . | .
C=CCN1C[C@@H](COCc2ccccc2)Oc2cc(F)ccc2S1(=O)=O | -3 | -1 | 0 | -2 | . | . | .
CC(=O)O[C@]1(C(C)=O)CC[C@H]2[C@@H]3C=CC4=CC(=O)C=C[C@]4(C)[C@H]3CC[C@@]21C | -1 | -1 | -1 | -2 | -1 | . | .
O=C(Nc1ccc(Cl)cc1)c1ccc2nsnc2c1 | 3 | 2 | 18* | 0 | 4 | 15* | 0
CC(C)N(Cc1nccn1C)C(=O)CCc1nnc(CCCc2ccccc2)o1 | 4 | 1 | 14* | 0 | 1 | 10 | 0
O=C1C(Nc2ccccc2)=C2CCCC=C2N1c1ccccc1 | 5 | 4.2* | 14* | 0 | 2 | 3 | 0
Cc1ccc(NC(=O)CSC(C)C(=O)OCC(=O)N2CCN(C(=O)c3ccco3)CC2)cc1 (configuration not stated) | 0 | 0 | -1 | -2 | 1 | . | .
CCOC(=O)c1ccc(COc2ccc(C(C)C)cc2)o1 | 2 | 4 | 10 | 0 | 2 | . | .
COc1ccccc1-c1ccc(Nc2cccc(C(C)=O)c2)nn1 | 1 | 0 | 4 | -2 | 1 | . | .
Cc1nc2ccccc2nc(C)c1=NOCc1cccc(F)c1 | 3 | 3 | 14* | 0 | 0 | -4 | 0
Cc1cc(C(=O)COC(=O)C23CC4CC(CC(O)(C4)C2)C3)c(C)n1-c1c(C)n(C)n(-c2ccccc2)c1=O | 0 | 0 | 0 | -1 | 0 | . | .
O=c1c2c(nc3cc(-c4ccccc4)[nH]n13)CCC2 | 3 | 2 | 15* | 0 | 0 | 13* | 1
Cc1ccc(C(=O)Nc2ncc(C)s2)o1 | 3 | 2 | 20* | 0 | 1 | 15* | 1
SMILES | hcDAF12 agonist | DAX1 inh-1 | hgDAF-12 ag | ssDAF-12 act | DAX1 inh-2 | hgDAF12 conf | LXRb DAF12 ctr
OC(c1ccccc1)(c1ccccc1)C1CCN(CCCOc2ccc(OC(F)(F)F)cc2)CC1 | 2 | 0 | 2 | -1 | . | . | .
CC1CC1c1ccc(/C=C(\C#N)C(=O)Nc2ccc(Cl)cc2)o1 (configuration not stated) | 3 | 2 | 14* | 0 | 1 | 14* | 1
O=C(C1CCCO1)N1CCN(C(=S)Nc2ccccc2F)CC1 (configuration not stated) | 0 | 1 | -4 | -1 | -1 | . | .
O=C(N/N=C/c1ccc([N+](=O)[O-])cc1)c1cc(C2CC2)[nH]n1 | -2 | -3 | -1 | -1 | 2 | . | .
CC(=O)Oc1ccc(-c2csc(Nc3ccccn3)n2)cc1 | 6 | 3.9* | 16* | 0 | 2 | 14* | 1
Cc1cccc(NC(=O)c2sc3nc(N)c(C#N)cc3c2N)c1 | 0 | 3 | 21* | 0 | 0 | 9 | 1
CCOC(=O)N1CCN(C(=O)C[C@H]2C[C@@]3(C(=O)OC)C(=C[C@H](C(C)(C)C)O[C@@H]3C)N(CCC3=CCCCC3)C2=O)CC1 | -1 | 0 | 0 | -1 | . | . | .
Cc1ccccc1Nc1nc2ccccc2s1 | 6.2* | 2 | 17* | 0 | 6.2* | 18* | 1
c1ccc(CSc2ccc(-c3ccccn3)nn2)nc1 | 3 | 3 | 16* | 0 | 1 | 10 | 1
COc1cccc(CNC(=O)CCNC(=O)N2CC(=O)Nc3ccccc32)c1 | 1 | 1 | 6 | -1 | 3 | . | .
Cc1ccc(C(=O)Nc2ccc([N+](=O)[O-])cn2)o1 | -1 | 1 | 14* | -1 | 0 | 7 | 0
COc1ccc(-c2ccc(C(=O)C3CC3)cc2)cc1 | 3 | 2 | 15* | 0 | 2 | 20* | 1
O=c1sc2ccccc2n1CCOc1ccccc1 | 5.6* | 3 | 15* | 0 | 2 | 12* | 1
CC(=O)Nc1cccc(-c2cn3ccc(C)cc3n2)c1 | 3 | 3.9* | 14* | 0 | 0 | 12* | 1
COc1ccc(CC2(CO)CCN(S(=O)(=O)c3cccc4cccnc34)CC2)cc1 | -2 | 0 | 1 | -1 | 0 | . | .
FC(F)(F)c1cnc2c(-c3ccccc3)n[nH]c2c1 | 4 | 1 | 14* | 0 | . | 7 | 0
CCCC/C(O)=C1\C(=O)CC(C)(C)CC1=Nc1ccccc1OC | -3 | 0 | -3 | -2 | -1 | . | .
C/C(=N/OCc1ccc(Br)cc1)c1ccccn1 | 5 | 3.7* | 23* | 0 | 2 | 22* | 1
O=S(=O)(Nc1nc2ccccc2nc1N1CCN(c2ccccn2)CC1)c1ccc(Cl)cc1 | 0 | 0 | 2 | -1 | 1 | . | .
CC(=O)Nc1ccc(N=Nc2ccccc2)cc1 | 5 | 4.2* | 16* | -1 | 2 | 15* | 1
CCOc1ccc(-c2nnc(NC3=NCCCCC3)o2)cc1 | 2 | 1 | 15* | 0 | 2 | 13* | 1
Cc1cc(-c2nnc(CCC(=O)NC(C)c3ccc(F)cc3)o2)no1 (configuration not stated) | 1 | 0 | -2 | -1 | 0 | . | .
COC(=O)c1sc2nc3c(cc2c1N)COC(C)(C)C3 | 2 | 4.0* | 16* | 0 | 1 | 17* | 1

Source: PubChem BioAssay
